Screening data deposited in PubChem by Paczesny and Yang Labs, IUPUI and University of Michigan.
ST2 IL33 inh: inhibitors of human ST2 (IL1RL1) binding to IL-33. Q01638. AlphaLISA ST2-Fc/biotin-IL-33 interaction, 1 h. inhibition, % for hits at 17 µM. 2.3% of 78,000 active. AID 1259354; in the data active = inhibition above about 30%
Target sequence (Q01638 whole entry, looked up): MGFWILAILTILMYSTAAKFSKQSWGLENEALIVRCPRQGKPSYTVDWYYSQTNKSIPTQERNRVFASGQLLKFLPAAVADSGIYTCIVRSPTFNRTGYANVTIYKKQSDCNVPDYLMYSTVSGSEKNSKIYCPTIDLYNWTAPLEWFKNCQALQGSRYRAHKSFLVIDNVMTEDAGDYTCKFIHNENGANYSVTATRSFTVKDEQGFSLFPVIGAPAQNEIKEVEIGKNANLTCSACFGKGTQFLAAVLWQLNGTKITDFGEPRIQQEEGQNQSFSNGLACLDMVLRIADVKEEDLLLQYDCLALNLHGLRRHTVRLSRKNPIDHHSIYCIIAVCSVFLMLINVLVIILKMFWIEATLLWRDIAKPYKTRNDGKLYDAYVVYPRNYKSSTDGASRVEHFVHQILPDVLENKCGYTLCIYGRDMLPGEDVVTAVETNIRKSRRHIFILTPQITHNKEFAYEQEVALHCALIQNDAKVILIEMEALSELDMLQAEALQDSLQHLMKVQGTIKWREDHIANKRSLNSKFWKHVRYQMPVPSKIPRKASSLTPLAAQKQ
Of the large screens only hits and unclear results are named; the others gave an inactive call. Many of the other results were omitted from the sample, so hits are more common in it than they were.

N#CC1=C(N)Oc2[nH]c(=O)[nH]c(=O)c2C1c1ccc(F)cc1 (stereo not drawn)	none
C=CCN1C(=O)c2ccccc2Sc2ccc(C(=O)NCc3cccs3)cc21	none
c1cncc(CN2CCN(Cc3cc4n(n3)CCCNC4)CC2)c1	none
CCc1ccc(C2=C/C(=C/c3cc(OC)ccc3OC)C(=O)O2)cc1	ST2 IL33 inh 38%
COc1ccc(S(=O)(=O)Nc2cccc([N+](=O)[O-])c2)cc1OC	none
Cn1c2c(c(=O)n(C)c1=O)C(c1ccccc1)C1=C(N2)c2ccccc2C1=O (stereo not drawn)	none
CCC(C)NC(=O)c1ccc(CS(=O)(=O)c2ccc(C)cc2)o1 (stereo not drawn)	none
Cc1noc(C)c1C1CCCN1C(=O)c1coc2c1C(=O)CCC2 (stereo not drawn)	none
C=CCOc1ccc(C=Nc2ccc(C)c(Cl)c2)c(O)c1	ST2 IL33 inh 92%
CCOc1ccc(NC(=O)c2ccccc2Br)c([N+](=O)[O-])c1	ST2 IL33 inh 36%
N#CC1=C(N)Oc2n[nH]c(-c3ccccc3)c2C1c1ccc([N+](=O)[O-])cc1Cl (stereo not drawn)	none
C[C@H]1[C@@H]2[C@@H](O)C([C@H](C)C(=O)N3CCCCC3)CC[C@@]2(C)CC[C@@H]1NC(=O)C1CC1 (stereo partly drawn)	none
CS(=O)(=O)c1ccc(CN2C[C@H](O)C[C@H]2c2nc(-c3ccc(F)cc3)no2)cc1	none
COCCN1CC(C(=O)N2CC(n3nc(C)cc3C)C2)CC1=O (stereo not drawn)	none
O=C(c1ccccc1Br)N1CCN(c2cccc(Cl)c2)CC1	none
CC1CCCN(C(=O)Cc2c(C(=O)O)[nH]c3ccc(Cl)cc23)C1 (stereo not drawn)	none
O=C(Nc1ccccc1[N+](=O)[O-])C1=NN=CC1[N+](=O)[O-] (stereo not drawn)	none
COc1ccc(Nc2cc(C)nc(Nc3ccc(NC(=O)c4ccc(OC)cc4)cc3)n2)cc1	ST2 IL33 inh 32%
Cc1ccc(CN2CCN(Cc3cccc4nonc34)CC2CCO)o1 (stereo not drawn)	none
COc1ccc(Br)cc1/C=C1\N=C(c2ccc(OC)c([N+](=O)[O-])c2)OC1=O	none
COc1ccc(C2CC(c3ccc(C)cc3)=NN2S(=O)(=O)c2ccccc2)cc1 (stereo not drawn)	none
O=C(Cn1ccc2ccccc2c1=O)NCC(=O)Nc1ccc(F)c(Cl)c1	none
O=C(c1cccc(-c2cn[nH]c2)c1)N1CCCC(CCc2ccc(F)cc2)C1 (stereo not drawn)	none
COc1ccc(Nc2cc(C)nc(Nc3ccc(NC(=O)CCCc4ccccc4)cc3)n2)cc1	ST2 IL33 inh 31%
CCCCOc1ccc(/C=c2\sc3nc(=O)c(Cc4ccccc4)nn3c2=O)cc1	none
O=C(Nc1c2c(nn1-c1ccc(Cl)cc1)CSC2)c1ccc(Br)cc1	none
CC(C)(C)NCc1ccc([N+](=O)[O-])cc1	none
O=C(Cc1cccnc1)N1CCC(Cc2n[nH]c(=O)n2-c2ccccc2)CC1	none
CC1=C(n2nnc3ccccc32)C(c2ccccc2)C(C#N)=C(N)O1 (stereo not drawn)	none
CCN(CC)CCNc1c2c(c(C#N)c3nc4ccccc4n13)CCC2	none
Cc1nc(N2CCCC2)nc(-c2ccc(F)c(CO)c2)c1C	none
CCOc1ccc(-n2c(-c3ccco3)nc3c(cnn3-c3ccc(F)cc3)c2=O)cc1	ST2 IL33 inh 33%
CCN(CC)Cc1c(O)ccc2cc(-c3nc4ccccc4[nH]3)c(=O)oc12	none
Oc1cccc(-c2cn(C(Cn3ccnc3)c3ccccc3)nn2)c1 (stereo not drawn)	none
Cc1c(C(=O)N2CCCC3(CC2)CN(C)C(=O)O3)sc2ccccc12 (stereo not drawn)	none
CCn1c(SCC(=O)Nc2ccc(Br)cc2)nc2ccccc2c1=O	none
CSc1nc2c(c(=O)[nH]1)C(c1cccc(Br)c1)C1=C(CCCC1=O)N2 (stereo not drawn)	none
